Bioassay records from PubChem BioAssay.
Compounds with a hit are over-represented: about 21% of the library has one in this group of screens.
CHX counter – counter-screen hit for Shiga toxin inhibitors, cycloheximide. cell reporter, cycloheximide protein synthesis inhibition counterscreen. max response, %. 12% of 300,000 active; in the data active = max response mostly above about 13%, no sharp cut-off; inactive = mostly below about 14%; note: read at 38.3 µM for the half of the compounds with a filed dose
Shiga inhibitor – inhibitors of Shiga toxin in Vero cells; Vero cells, Shiga toxin protein synthesis inhibition reporter; inhibition, % at 38.7 µM; 9.2% of 290,000 active; AID 2315; in the data active = inhibition mostly above about 28%, no sharp cut-off; inactive = mostly below about 43%
Pf growth 96h – P. falciparum growth inhibition at 96 hours; P. falciparum luciferase reporter growth, 96 h; AID 504834; 6.9% of 320,000 active; Potency, µM (doses to about 28.7 µM), usual class: inhibitors
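Readout is luminescence from an integrated firefly luciferase in P. falciparum. Red cells, 2% hematocrit and 0.05% parasitemia final, were cultured with compound through two parasite generations (96 hours) at 37 C, 5% CO2.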
Pf growth 48h – inhibits P. falciparum growth in the first generation, 48 h; P. falciparum luciferase growth in erythrocytes, 48 h; Potency, µM (series often up to 28.7 µM), usual class: inhibitors; 5.9% of 310,000 active
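Growth was read as firefly luciferase luminescence after a 48 h, 37 C, 5% CO2 exposure of compounds to reporter-bearing P. falciparum cultures (0.1% parasitemia, 2% hematocrit final) in Albumax-supplemented RPMI 1640.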
Numbers stand for hits; 0 = inactive; ? = inconclusive; - = no result shown; ! = a repeat was not active. Unless noted, calls come from the whole dose curve; as a rule, active = well fitted inhibition curve with a large enough effect; inconclusive = small, poorly fitted or top-dose-only effect, or another doubt; inactive = no such curve, though single readings can be large or run the other way.

SMILES	CHX counter	Shiga inhibitor	Pf growth 96h	Pf growth 48h
Cc1cc(NC(=O)CSCC(=O)Nc2cccc(S(=O)(=O)N3CCCCCC3)c2)no1	-	-	0	?
COc1ccc(Cl)cc1NC(=O)CSc1nc(=O)[nH]c2c1CCC2	0	0	-	-
CN(Cc1ccon1)Cc1cn(C)nc1-c1ccc(Oc2ccccc2)cc1	0	0	0	0
O=C(CSc1nnnn1-c1ccc(F)cc1F)Nc1ccccc1F	0	0	0	0
COCCNS(=O)(=O)c1ccc2c(c1)oc(=O)c1cc(S(=O)(=O)NCCOC)ccc12	0	0	1.85µM	?
CC1(C)NC(=O)N(CNc2cc(Cl)ccc2Cl)C1=O	0	0	0	0
C/C(N)=C(/C#N)C(=O)CSc1nnc(-c2ccc(OC(F)F)cc2)o1	34.8	98.9	?	0
CCCC(c1nnnn1CC1CCCO1)N1CCN(c2cc(Cl)ccc2C)CC1 (configuration not stated)	0	0	0	13.1µM
N[C@@H](Cc1ccc(N(CCCl)CCCl)cc1)C(=O)O	-	-	9.53µM!	?
CCCc1cc(=O)[nH]c(SCC(=O)N(CCOC)c2c(N)n(Cc3ccccc3)c(=O)[nH]c2=O)n1	-	-	0	0
CCOC(=O)c1c(-c2ccccc2)csc1NC(=O)CSc1nnnn1C	0	0	-	4.7µM
Clc1ccc(C2=NN(c3ccccc3)C(c3ccco3)C2)cc1 (configuration not stated)	44	75	?	0
C/C(=N\NC(=O)c1ccncc1)c1ccc(N2CCOCC2)cc1	-	-	0	0
CCN(CC)C(=O)c1ccc(N2C(=O)C3CC=C(Cl)CC3C2=O)cc1 (configuration not stated)	0	0	0	0
COc1ccc(NC(=O)c2ccc3c(c2)N(C)CCS3)cc1	59.5	66.7	?	0
Cc1nn(-c2ccc3ccccc3c2)c(=O)c2ccccc12	51	115	0	0
O=C1CC(NCc2ccncc2)C(=O)N1c1ccc(Cl)cc1 (configuration not stated)	0	0	0	0
COc1cc(S(=O)(=O)Nc2ccccc2N2CCCCC2)ccc1NC(C)=O	-	-	?	0
CC1CC(C)CN(C2CCCCC2NS(=O)(=O)c2ccc(Cl)cc2)C1 (configuration not stated)	0	0	0	0
COc1ccc(S[C@@H](CCN2CC[C@H](C)CCC2=O)c2ccccc2)cc1	-	-	?	8.3µM
CCC(Oc1ccccc1)C(=O)N1CCN(S(=O)(=O)c2ccccc2)CC1 (configuration not stated)	-	-	0	?
O=C(COc1ccccc1Cl)NCCCNC(=O)c1cccnc1	0	0	0	0
CC(=O)N(Cc1ccco1)c1nc(C(=O)Nc2ccc(Cl)cc2)c(C)s1	46	95	0	0
CNc1nc2c(Cl)cc(Cl)cc2s1	0	0	0	0
COc1ccc(NC(=S)NNc2ccc([N+](=O)[O-])cc2S(=O)(=O)Nc2ccc(C)cc2C)cc1	0	0	?	0
SMILES	CHX counter	Shiga inhibitor	Pf growth 96h	Pf growth 48h
Cc1ccc(Nc2ncnc(N)n2)cc1C	26	50	4.1µM	0
O=C(CSc1nnc(-c2ccccc2)o1)N1CCCCC1	18.0	90.2	?	0
Cc1cccc2cc(CN(C(=O)c3cnccn3)C3CCCCC3)c(Cl)nc12	0	0	?	4.1µM
COc1ccc(NC(=O)CSc2ccc3nnc(-c4cccnc4)n3n2)cc1OC	0	0	0	0
O=C(CSc1nc(COc2ccccc2)nc2ccccc12)NC1CCCC1	0	0	?	0
O=C(NC(=S)Nc1ccccc1Br)C1CCCC1	38	143	0	0
CCOC(=O)CSc1ccc(-c2nc3cc(C)c(C)cc3[nH]2)cn1	55	61	0	0
CC1(C)CC(=O)C2=C(C1)C(c1cn(-c3ccccc3)nc1-c1ccccc1)C(C#N)=C(N)O2 (configuration not stated)	23.1	0	0	?
S=C(Nc1ccc2nccnc2c1)N1CCCC1	28.1	0	0	0
c1ccc(-c2nnc(CN3CCCc4ccccc43)o2)cc1	16.3	0	-	?
Cc1ccc(S(=O)(=O)Cn2nnnc2C(CC(C)C)N2CCN(c3ccccc3)CC2)cc1 (configuration not stated)	0	0	0	7.4µM
O=C(CNc1ccc2ccccc2c1)N/N=C/c1ccc([N+](=O)[O-])o1	0	0	3.3µM	9.3µM
O=C(CSc1ccccc1)OCC(=O)N1CCN(C(=O)c2ccco2)CC1	-	-	0	?
CCC(Oc1cc(Cl)ccc1Cl)C(=O)N1CCC2(CC1)OCCO2 (configuration not stated)	31.4	63.9	0	0
COc1ccc(C(C(=O)NC2CCCCC2)N(C(=O)CCCC(=O)Nc2ccccn2)c2ccc3c(c2)OCCO3)cc1 (configuration not stated)	0	0	9.28µM	?
COc1ccc(NC(=O)/C(=C\c2ccncc2)NC(=O)c2ccccc2)cc1	0	0	0	?
O=C(CCN1C(=O)C2C3C=CC(C3)C2C1=O)N1CCN(c2ccc([N+](=O)[O-])cc2)CC1 (configuration not stated)	0	0	?	0
O=C(NCc1n[nH]c(=S)n1-c1ccc(Br)cc1)c1cccs1	0	0	0	0
Cc1ccc(-c2cc(-c3ccccc3[N+](=O)[O-])[nH]n2)c(O)c1	31	75	0	0
COCCc1nc2ccc(C(=O)N3CCCCC3COC)cc2o1 (configuration not stated)	0	0	0	0
Cc1ccc(-c2csc(NC(=O)/C=C/c3ccco3)c2C(=O)O)cc1	36	86	0	0
COc1ccccc1-n1cc(C(=O)NCC(=O)N2CCN(c3ccccc3)CC2)c2ccccc2c1=O	30.2	50.1	0	0
Cc1ccc(SCC(=O)NC(=O)c2ccc(S(=O)(=O)N(C)C)cc2)cc1C	0	0	0	0
O=C(CCC(=O)N(CC(=O)NC1CCCCC1)Cc1cccs1)Nc1nccs1	0	0	0	0
CC(Cc1ccccc1)NC(=O)CCCN1C(=O)c2ccccc2C1=O (configuration not stated)	0	0	?	0
SMILES	CHX counter	Shiga inhibitor	Pf growth 96h	Pf growth 48h
COc1ccc(C(=O)Nc2cccc(-c3nc4ncccc4o3)c2C)cc1OC	0	0	3.7µM	0
Cc1cc(F)ccc1NC(=O)Cn1c(C)csc1=O	-	-	0	?
O=C(Oc1ccc(/C=N/NC(=O)c2ccccn2)cc1)c1cccc(Br)c1	28	59	0	0
C=CCN(C)CCCCCCOc1ccc(C(=O)c2ccc(Br)cc2)c(F)c1	0	0	-	-
O=C(CSC1=NS(=O)(=O)c2ccccc2N1)Nc1cccc(F)c1	-	-	0	0
CCn1cc(C(=O)Nc2ncccc2O)c(=O)c2cc(F)c(N3CCN(C(=O)c4ccco4)CC3)cc21	0	0	4.7µM	?
CNS(=O)(=O)c1cccc(C(=O)OCC(=O)N2CCc3ccccc3C2)c1	0	0	?	-
NC(=O)c1ccsc1NC(=O)COC(=O)c1cc(Cl)ccc1O	-	-	0	0
O=C1CC[C@@H](C(=O)N[C@@H](Cc2cnc[nH]2)C(=O)N[C@@H](Cc2c[nH]c3ccccc23)C(=O)N[C@@H](CO)C(=O)N[C@@H](Cc2ccc(O)cc2)C(=O)O)N1	0	0	-	-
CCN1C(=O)[C@H]2[C@@H](c3ccc(C)cc3)N3C(=O)N(c4ccc(C(F)(F)F)cc4)C(=O)[C@@]3(Cc3ccccc3)[C@H]2C1=O	0	0	0	?
CC1CCCCN1S(=O)(=O)c1ccc(C(=O)Nc2sccc2C(N)=O)cc1 (configuration not stated)	56	60	9.3µM	9.3µM
Cc1ccc(CNC(=O)CN(C(=O)C2(C)CC(=O)N=C3C=CC=CN32)c2cc(C)ccc2C)cc1 (configuration not stated)	0	0	0	0
c1ccc(-n2cnnc2SCc2cn3ccccc3n2)cc1	0	0	?	0
CN(Cc1ccccc1)C(=O)COc1ccc(Br)cc1Cl	20.3	0	0	0
O=c1cc(C(F)(F)F)nc(SCc2cccnc2)[nH]1	0	0	0	0
CCOc1ccc(/C=N/NC(=O)c2ccc(CSc3nc4ccccc4[nH]3)cc2)cc1	21	43	0	0
Cc1cc(NC(=O)CSCC(=O)Nc2ccccc2N2CCCCC2)no1	-	-	?	13µM
COc1cccc(N2C(=NC(=O)C3CCCCC3)SC3CS(=O)(=O)CC32)c1 (configuration not stated)	0	0	0	0
